Source: PubChem
TRHR agonist – agonists of human TRH receptor; P34981; 360,000 compounds, 0.18% hits; TRHR cells, calcium flux fluo-8, FDSS agonist mode; AID 493084; activation, % at 2 µM
Target sequence (P34981 whole entry, looked up): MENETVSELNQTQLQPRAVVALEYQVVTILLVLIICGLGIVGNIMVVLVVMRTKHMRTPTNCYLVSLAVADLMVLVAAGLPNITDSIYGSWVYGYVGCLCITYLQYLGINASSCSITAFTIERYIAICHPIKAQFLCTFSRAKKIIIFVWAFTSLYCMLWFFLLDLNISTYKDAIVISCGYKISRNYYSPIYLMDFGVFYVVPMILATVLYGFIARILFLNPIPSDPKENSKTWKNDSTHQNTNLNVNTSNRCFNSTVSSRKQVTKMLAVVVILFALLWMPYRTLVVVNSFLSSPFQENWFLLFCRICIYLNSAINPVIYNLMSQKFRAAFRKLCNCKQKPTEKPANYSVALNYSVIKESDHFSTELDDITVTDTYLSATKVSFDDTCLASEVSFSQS
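In this calcium-flux screen, cells bearing human TRHR are dye-loaded with fluo-8, baselined for 10 cycles, then exposed to library compounds; positive kinetic calcium responses during the agonist phase mark hits, with TRH as control.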
D1 potentiator – potentiators of human D1 dopamine receptor; HEK293 TREx D1 cells, calcium flux, dopamine EC20 potentiation; P21728; AID 504651; 360,000 compounds, 0.036% hits; potentiation, % at 10 µM; in the data active = potentiation above about 30%
TRHR enhancer – TRH receptor (human) allosteric enhancement; TRHR cells, fluo-8 calcium fluorescence, EC20 TRH enhancement; enhancement, % at 2 µM; 360,000 compounds, 0.66% hits; AID 493056; in the data active = enhancement above about 30%
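TRHR-expressing cells loaded with fluo-8 calcium dye were read kinetically (ex 480/em 530) during compound addition, then stimulated with an EC20 of TRH (10 nM final). Enhancement of the Gq-mediated intracellular calcium response was scored.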
D1 antag – blocks dopamine activation of the human D1 receptor; 360,000 compounds, 3.2% hits; HEK293 TREx D1 cells, calcium flux, dopamine EC80; hits give low values; P21728; activity change, negative = inhibition, % at 10 µM; in the data active = activity change below about -30%
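Cells carrying a force-coupled, tetracycline-inducible human D1 receptor report calcium flux. Each well gets a 10 s baseline, compound with 180 s monitoring, then an EC80 dopamine stimulus with a second 180 s kinetic read.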
D1 agonist – agonists of human D1 dopamine receptor | AID 504660 | activation, % at 2 µM | HEK293 T-REx D1 cells, calcium flux, agonist mode | P21728 | 360,000 compounds, 1% hits
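Agonism was scored from calcium flux recorded over 180 s (1 read/s) after pintool compound addition, following a 10-cycle baseline. Cells were inducible force-coupled HEK293 TREx D1, plated overnight at 30 C and loaded with no-wash calcium dye.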
Of the large screens only hits and unclear results are named; the others gave an inactive call. Rows were chosen to be rich in hits. Some 4.7% of all compounds tested hit in one or more screens of this group. Cut-off read from the data, not from the text of the source, unless noted: active = activation above about 30%; inactive = the rest.

Nc1cc(N)nc(CS)n1	D1 antag -54.0
O=C(O)Cc1cc(F)c(S(=O)(=O)N2CCN(S(=O)(=O)c3ccc4c(c3)OCCO4)CC2)cc1F	D1 antag -42
COc1ccc(CCNC(=O)Cn2cnc3sc(C)c(-c4ccc(F)cc4)c3c2=O)cc1OC	D1 agonist 34 (no result: D1 antag)
COc1cc(-c2nc3ccccn3c2Nc2ccccc2C)ccc1O	none
C=CCc1ccc(OCC(O)CN2CCN(c3ccccc3OC)CC2)c(OC)c1 (stereo not drawn)	none
Cc1ccc(Cl)cc1N1CCN(S(=O)(=O)c2cn(C)cn2)CC1	D1 antag -34.6
CCS(=O)(=O)c1nn2c(N)c(/C=C3/C=CC(=O)C(OC)=C3)c(=O)nc2s1	D1 agonist 31
O=C(c1ccco1)N1CCN(S(=O)(=O)c2ccc([N+](=O)[O-])cc2)CC1	D1 antag -33.8
N#Cc1ccc(C(=O)NCc2ccc3c(c2)CCN3C(=O)c2ccc(F)cc2)cc1	D1 antag -33
COc1ccc(N2CCN(c3oc(/C=C/c4ccccc4OC)nc3C#N)CC2)cc1	none
O=C(CSCc1ccc(F)cc1)N1CCN(c2ccccc2F)CC1	D1 antag -58
O=C(CNC(=O)c1ccccc1)OC(Cc1ccccc1)C(=O)Nc1cc(C(F)(F)F)ccc1Cl (stereo not drawn)	none
COC(=O)COc1ccc(S(=O)(=O)Nc2ccc3c(c2)OCCO3)cc1Cl	D1 antag -33
Cc1ncc(CN2CCC(C(=O)Nc3ccc(Oc4cccnc4)cc3)CC2)cn1	none
COC(=O)c1ccc([C@H]2Nc3ccc(S(=O)(=O)Nc4cccc(C)c4)cc3[C@H]3C=CC[C@H]32)cc1	D1 antag -85
COc1ccc(C(=O)c2ccc(N(C)C)cc2)c(OC)c1	none
Cc1cccnc1NC(=O)CNC(=O)COc1ccccc1	TRHR enhancer 33
CC1=C/C(=N\NC(=S)Nc2cccnc2)CC(C)(C)C1	none
O=C(CCN1C(=O)/C(=C\c2ccccc2)SC1=S)NCCCN1CCOCC1	none
Cc1cccc2sc(N3CCN(C(=O)c4cccs4)CC3)nc12	none
Cn1c(=O)c(NCCc2ccccc2)c2c3c(cccc31)C(=O)c1ccccc1-2	TRHR agonist 175.4, D1 antag -77.6, D1 agonist 393.8
CCOC(=O)c1oc2ccc(S(=O)(=O)n3nc(-c4cc(OC)cc(OC)c4)cc3N)cc2c1C	none
CSc1ccc(S(=O)(=O)Nc2ccccc2C(=O)N2CCOCC2)cc1	none
Cn1c(=O)c(C(=O)NNC(=O)c2cccc(Cl)c2)c(O)c2ccccc21	none
CCCCCn1c(=O)[nH]c2cc(C(=O)N3CCN(c4cccc(C)c4)C(C)C3)ccc2c1=O (stereo not drawn)	none
O=C(CCNC(=O)c1ccco1)Nc1ccccc1OC(F)F	none (no result: D1 potentiator)
Cc1ccc(C(=O)C(C)OC(=O)CNC(=O)c2ccc(Br)o2)cc1 (stereo not drawn)	none
Cc1ccc(OCC(=O)N(Cc2ccco2)Cc2ccco2)cc1	none
Cc1nn(-c2ccccc2)c2sc(C(=O)NC3CCCCC3)cc12	D1 antag -51.6
CCc1ccc(OCC(=O)Nc2ccc(Cl)c(-c3nc4ncccc4o3)c2)cc1	none
O=C(NCC1CCCO1)c1cccc(Oc2ccccc2)c1 (stereo not drawn)	none
COc1ccc(Nc2sc(C(=O)c3ccc(Cl)cc3)c(N)c2C(=O)Nc2ccccc2OC)cc1	D1 antag -50, D1 agonist 78
CCOc1ccc(NC(=O)CC2C(=O)N(c3ccccc3)C(=O)N2Cc2ccc3c(c2)OCO3)cc1 (stereo not drawn)	D1 antag -51
O=C(/C=C/c1ccccc1Cl)N1CCN(c2ncccn2)CC1	D1 antag -31
COc1ccccc1N1CCN(CCCCNC(=O)c2ccc3ccccc3c2)CC1	D1 antag -54
CC1(C)C2CC=C(/C=N/NC(=O)c3ccc(O)cc3)C1C2 (stereo not drawn)	D1 antag -32
COc1ccc(NS(=O)(=O)c2ccc3c(c2)CCCN3C(=O)C2CCC2)cc1OC	D1 antag -42
CC(C)CCNC(=O)CCCn1c(=O)c2cccn2c2ccccc21	D1 antag -37
CCN(CC(=O)NCc1cccs1)C(=O)/C=C/c1cc(OC)ccc1OC	D1 antag -67
CCOC(=O)Cn1nc(C)c(NC(=O)COc2ccc(Cl)cc2C)c1C	none
